Compound activity: PubChem, National Center for Advancing Translational Sciences (NCATS)
VACV mCherry inh = vaccinia inhibition (mCherry reporter); AID 720579; Potency, µM (titrated, usually from 36.5 µM), inactives show at the top dose activity change, negative = inhibition, usual class: inhibitors; actives 0.63% (n = 310,000); Vaccinia virus mCherry reporter infection, fluorescence; calls by dose curve; tested in A549 cells; note: potency is the fitted concentration of half-maximal effect; nearly all actives have a fitted effect of over 35% in size
FMDV inh = blocks foot and mouth disease virus | FMDV antiviral cell-based qHTS | actives 1.2% (n = 410,000) | Potency, µM (series often up to 57.9 µM), without a hit: at the highest dose activity change, negative = inhibition, hits mostly inhibitors; calls by dose curve; tested in HEK293T cells; note: read-out not given here; potency is the fitted concentration of half-maximal effect; nearly all actives have a fitted effect of over 45% in size
HCV inhibitor = inhibitors of hepatitis C virus infection | Huh7.5.1 HCVcc-Cre infection, luciferase reporter, 44 h | Potency, µM (titrated, usually from 41.8 µM), for the others: at the highest dose activity change, negative = inhibition, usual class: inhibitors | actives 3.4% (n = 340,000); active = well fitted inhibition curve with a large enough effect; inconclusive = small, poorly fitted or top-dose-only effect, or another doubt; inactive = no such curve, though single readings can be large or run the other way; note: potency is the fitted concentration of half-maximal effect
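Reporter virus HCVcc-Cre (~0.5 moi) infects cells exposed to compound; seeding density 1,000 cells/well with 4 h settling beforehand. Luminescence, 15 sec read, taken 44 h post-infection following a 15 min RT substrate incubation.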
HCMV inh = human cytomegalovirus inhibition. actives 4.5% (n = 410,000). HFF cells, HCMV-luciferase reporter, 72 h; active compounds read low. activity change, negative = inhibition, % at 57.5 µM. AID 1259415; in the data active = activity change below about -60%; inconclusive = no clear call, values can overlap the other calls; inactive = above about -39%
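Steps: HFFs plated, 16 h 37C; compounds added; HCMV-luciferase added to MOI 1 PFU/cell; 72 h 37C; OneGlo reagent, 5 min room temperature; luminescence read, normalized to controls.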
Vaccinia Venus = vaccinia inhibition (Venus reporter). actives 0.46% (n = 330,000). Potency, µM (series often up to 36.5 µM), for inactives: top-dose activity change, negative = inhibition, hits mostly inhibitors. Vaccinia virus Venus reporter expression, fluorescence; calls by dose curve; tested in A549 cells; note: potency is the fitted concentration of half-maximal effect; nearly all actives have a fitted effect of over 30% in size
* marks the source's active call; other numbers are inactive results; i = inactive; ? = inconclusive; . = no result shown; ! = not active in a repeat; [ ] = another dose, or the depositor's remark. Sampled rows, rich in hits. Any-hit rate of the full collection: about 7.3%. % is set by controls: 0 for no effect and ±100 for the full control effect.

SMILES	VACV mCherry inh	FMDV inh	HCV inhibitor	HCMV inh	Vaccinia Venus
COc1ccc(C(=O)Nn2c(SCC(=O)NC3CCCCC3)nc3ccccc3c2=O)cc1	.	13µM*	4%	-3	.
Cc1ccc2c(CC(=O)Nc3ccc(F)c(S(=O)(=O)N4CCOCC4)c3)coc2c1	.	49%	?	29	.
Oc1ccc(N2CCN(c3nnnn3-c3ccccc3)CC2)cc1	-5%	-20%	-17%	-63*	-16%
Cc1ccc(CSc2nc3ccc(NC(=O)CC(C)C)cc3s2)cc1	i	3%	.	-7	-7%
O=C1CCC(=O)N1c1ccccc1OS(=O)(=O)c1ccccc1	-6%	-9%	31%	-97*	-7%
CC(=O)Nc1ccc(C(=O)COC(=O)CCc2ccccc2)c(F)c1	i	-18%	-9%	-10	-10%
Cc1cccc(-c2ocnc2C(=O)Nc2ccccc2NC(=O)c2ccccn2)c1	-28%	0%	?	-98*	-4%
CC(OCC(O)CN(C)Cc1nc2ccccc2c(=O)[nH]1)c1ccc(Cl)cc1 (configuration not stated)	i	-28%	10µM*	-16	-29%
OC(CN1C2=NCCCN2c2ccccc21)c1ccc(Cl)cc1 (configuration not stated)	i	-22%	?	-69*	-2%
COc1ccc(C(=O)N2CCc3ccc(NC(=O)c4ccccn4)cc3C2)cc1F	.	?	11µM*	-89*	.
CCC(C)n1c(SCc2ccc([N+](=O)[O-])cc2)nc2ccsc2c1=O (configuration not stated)	-23%	?	10µM*	-23	-10%
NC(=O)c1ccc(NC(=O)COC(=O)C2(c3ccccc3F)CCCC2)cc1	.	?	-20%	91	.
O=C(COC(=O)c1ccccc1F)NCc1ccc2c(c1)OCO2	.	26%	-6%	-28	.
CCCN(CCC)C(=O)c1ccc2c(=O)n(Cc3ccco3)c(=S)[nH]c2c1	.	-22%	-13%	-90*	.
CC(C)OC(=O)c1ccc(N2CCN(c3ccccc3F)CC2)nc1	.	-19%	11µM*	13	.
COc1ccc(/C=C/C(=O)O)cc1	-8%	-13%	0.79µM*	22	-6%
CC(=Nc1ccccc1)C1=C(O)C(Cc2cccc(F)c2)NC1=O (configuration not stated)	-12%	0%	.	-72*	?
CCn1cc(/C=C(\NC(=O)c2ccccc2F)C(=O)NCCCn2ccnc2)c2ccccc21	.	24%	-4%	3	.
c1ccc2c(c1)ncn2-c1cncnc1	4%	-8%	.	-15	0%
Cc1ccc(-c2cn3c(n2)sc2cc(C(=O)NCCCN4CCCCCC4)ccc23)cc1	?	13%	.	.	?
Cc1ccc(NC(=O)c2cccc(S(=O)(=O)N3CCN(C)CC3)c2)cc1F	i	16%	13µM*	-6	-2%
OCCCNc1ncnc2c1ncn2[C@H]1CN(C2CCCC2)C[C@@H](CO)O1	-1%	-15%	.	?	-5%
Cc1ccccc1C1=NC(C)(CC(=O)NCCOc2ccccc2)ON1C (configuration not stated)	.	.	.	-8	.
Cc1ccc2c(c1)C1C[N+](C)(CC(=O)c3ccc(Cl)cc3Cl)CCC1N2C(=O)c1ccc(F)cc1 (configuration not stated)	.	38%	13µM*	38	.
Cc1cc(C)cc(NC(=O)Nc2ccc(-n3ccc(C(F)(F)F)n3)cc2)c1	-5%	0%	?	7	?
SMILES	VACV mCherry inh	FMDV inh	HCV inhibitor	HCMV inh	Vaccinia Venus
CCOC(=O)[C@]12Cc3c(cc(OC)c(OC)c3OC)[C@H]1N(C(C)C)C(=O)c1cc(OC)ccc12	?	14µM*	.	-100*	?
COc1ccc(C(=O)NCc2cc(C)nc3ccccc23)cc1	.	?	16µM*	-24	.
Cc1c(C(=O)NCc2cccnc2)sc2nc(-c3ccc(F)cc3)cn12	?	-7%	11µM*	-22	?
CCOC(=O)N1CCC(n2c(SCC(=O)Nc3nccs3)nc3ccsc3c2=O)CC1	.	-2%	-20%	-90*	.
CCOC(=O)N1CCN(C(=O)CCN2C(=O)COc3ccccc32)CC1	-12%	11%	-22%	-62*	-5%
CC1Cc2cc(S(=O)(=O)NCc3ccccc3)ccc2N1C(=O)C1CCC1 (configuration not stated)	-9%	1%	?	-11	-5%
O=C(CN(c1cc(C(F)(F)F)ccc1Cl)S(=O)(=O)c1ccccc1)NCCc1ccccc1	-16%	13%	.	-70*	-20%
Cc1ccc(NC(=O)C2C3C=CC4(O3)C2C(=O)N(CCCN2CCCC2)C4C(=O)NC2CCCCC2)cc1Cl (configuration not stated)	i	3%	-4%	-9	-3%
COC(=O)C1=C(c2ccc(-c3ccccc3)c(F)c2)C[C@@H]2CC[C@H]1N2C(=O)NCCOc1ccccc1Cl	?	?	14µM*	88	?
CC(=O)c1c(C)[nH]c(C(=O)OCc2cccc(Cl)c2)c1C	?	-17%	11µM*	41	-26%
CC(=O)c1c(C)[nH]c(C(=O)NCc2ccccc2Cl)c1C	.	16%	13µM*	-9	.
COc1ccc2c(c1)c(=O)c(S(=O)(=O)c1ccccc1)cn2CC(=O)Nc1ccc(C)c(Cl)c1	-13%	23%	.	19	-16%
CCOC(=O)c1cnc2ccccc2c1Nc1ccc2c(c1)OCCO2	i	?	?	-70*	-13%
N#Cc1cc(-c2ccccc2)nc(Oc2ccccc2)n1	.	?	10µM*	?	.
CCC(C)n1c(SCc2c(F)cccc2Cl)nc2ccsc2c1=O (configuration not stated)	-27%[7.34 µM]	0%	.	?	-22%[7.34 µM]
COc1ccc2c(c1)CCc1c(C(=O)Nc3cc(C)n(Cc4ccc(Cl)cc4)n3)noc1-2	.	-8%	-1%	-64*	.
CCOC(=O)CSc1nnc(Cc2ccc(OC)cc2)n1-c1ccccc1	.	8%	4%	-109*	.
COC(=O)[C@]12CCCCC=C1N(Cc1cccc3ccccc13)C(=O)[C@H](CC(=O)NCc1ccc(C)o1)C2	28%	?	.	9	-2%
COC(=O)C1=C(c2ccc(-c3ccccc3)c(F)c2)C[C@@H]2CC[C@H]1N2C(=O)NC1CC1	-21%	-13%	10µM*	6	-29%
CCOc1ncccc1C(=O)Nc1cc2c(cc1Br)OCCO2	.	27%	?	-2	.
O=C(COC(=O)/C=C/c1ccccc1Cl)NC1CC1	0%	4%	.	-13	-9%
COc1ccc(/C=C/C(=O)CCC(=O)O)cc1	i	35%	11%	-20	1%
CC(C)(C)c1cc(C(=O)NNc2cccc(Cl)c2)n(Cc2ccccc2)n1	-27%	33%	-24%	-73*	-16%
